From the OligoGym collection

molecular target: KLHL24; assay: pooled miR-30 sensor sort-seq; sequence = guide strand; settings: shRNA
Further: reference of the scale not given here.

Point of comparison: TATCAGAACAAGTATTATCATC, sensor-assay potency score (higher = more potent) -1.27. Against it:
- ATAACATCTGTGAATAAGCGGC — higher, -0.459
- TTACAGGATCGTAGCACTCAGT — higher, -1.07
- TGGATCATAAGATTGAACCTTA — higher, 0.374
- TTTTGTGACGCCATCTGCCTTT — higher, -0.286
- TATGAATAGTCACACAGCCATG — lower, -1.71
- TTGCCTTGGTCAGTCCACCGGC — higher, -0.546

molecular target: KLHL5; assay: as above; settings: shRNA

Point of comparison: TTATTGTTGCTTTAAGTCCTTA, sensor-assay potency score (higher = more potent) -0.543. Against it:
- TTTGACATCAGGCACTTTGTGC — lower, -0.672
- TAACATGGGTCGTCTCTCTGGT — higher, 0.867
- TGTGTGATCACAATCCACCAGC — lower, -0.62
- TATCTTTCCACACAGTCTGAGA — lower, -1.09
- TTTCTCTACATAAATTTGCATA — lower, -0.841
- TATGCAAATCTGTACAACCTTG — lower, -0.563
- TAAAATTACATCACACAACTGT — higher, 0.596
- TAATGTCTGACTACTATTGGAA — lower, -0.622
- TTGACATCTGTGCACACAGTGT — lower, -0.886
- TAGCACTGCAACACCGAACTGT — higher, 0.529
- TTCATTAAAAACTTACAGCATG — lower, -0.802

molecular target: KLK5; assay: as above; settings: shRNA

Point of comparison: TTTCTGACTTAGCACGCTGATA, sensor-assay potency score (higher = more potent) -1.58. Against it:
- TAGAGAGACACGGTCAGCCCAA — higher, 0.0597
- TTTTCTGACTTAGCACGCTGAT — higher, -0.837
- AACATTCTCAACATCTCTGGGA — higher, 0.475
- TCTCGGGTAAGCATCCTCGCAC — higher, -0.337
- TTGATGATGCGGCTGCTGCTGT — higher, -0.719
- ACTCTGAAAACTTTCTTCCTGC — higher, -0.332
- TTCGTGTAGACACCCGGTCTGT — higher, -0.664
- TGAACATTCTCAACATCTCTGG — higher, -0.405
- TTGATGGGTCTGACATCTTTAG — higher, -1.51
- TTGGGCCTTAGCAACAGCGCGG — higher, -0.877

molecular target: KPRP; assay: as above; settings: shRNA

Point of comparison: TAGCCCTTGACTGAAACTGGGG, sensor-assay potency score (higher = more potent) -0.902. Against it:
- TAGACTGACATTGAGCCTGGCC — higher, 0.158
- TCTTAGACTGACATTGAGCCTG — higher, -0.234
- TTGGTCTCCATGGCCATCCTGA — higher, -0.799
- TAGACTGGCACTTCACCTGTGT — higher, 0.425
- TTGTCGTGGTAGAGGACGCGGG — lower, -1.43
- TTGAACCACCACTTGGCTCTGG — higher, 0.211
- TTTCTGTATAACAAACTGGAGC — lower, -1.23
- TGGTCTTAGACTGACATTGAGC — lower, -1.69
- TAGTTGTTGCAGGTAGCCCTTG — higher, -0.668
